The text below walks through data of PubChem BioAssay.

Experiment [1] is described as follows: survival rescue of mitochondrial mutant cells in low glucose, primary screen, MELAS cybrids, Rieske KO mouse fibroblasts, CellTiter-Glo (AID 1508586).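 Further: z relative to plate mean and SD of compound and empty wells.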
Experiment [2] concerns the target NAD(+) hydrolase SARM1 (Homo sapiens) (UniProt Q6SZW1). The experiment can be described thus: SARM1 TIR NADase inhibitors, cell lysate, NAD-Glo luminescence (AID 1508614;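 active means compound whose remaining NAD level is above about 45 nM, limit read from the data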). The settings on record: SAM-TIR HEK293T lysate NADase, at 1 µM, stronger effect = higher value.
The target of experiment [3] is Mitogen-activated protein kinase 7 (Homo sapiens) (UniProt Q13164). Briefly: ERK5 transactivation activators in reporter cells, primary screen, cell-based, HTS (AID 1508626;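 active means luciferase signal above three times the same-plate solvent-only control wells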;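 further: luciferase driven by Gal4-ERK5 fusion binding five Gal4 sites before minimal TATA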). The following applies: HeLa Gal4-ERK5 transactivation, 18 h, at 5 µM, stronger effect = higher value.
Sequence of Mitogen-activated protein kinase 7 (Homo sapiens) (Q13164 whole entry, looked up, the tested form may be a part): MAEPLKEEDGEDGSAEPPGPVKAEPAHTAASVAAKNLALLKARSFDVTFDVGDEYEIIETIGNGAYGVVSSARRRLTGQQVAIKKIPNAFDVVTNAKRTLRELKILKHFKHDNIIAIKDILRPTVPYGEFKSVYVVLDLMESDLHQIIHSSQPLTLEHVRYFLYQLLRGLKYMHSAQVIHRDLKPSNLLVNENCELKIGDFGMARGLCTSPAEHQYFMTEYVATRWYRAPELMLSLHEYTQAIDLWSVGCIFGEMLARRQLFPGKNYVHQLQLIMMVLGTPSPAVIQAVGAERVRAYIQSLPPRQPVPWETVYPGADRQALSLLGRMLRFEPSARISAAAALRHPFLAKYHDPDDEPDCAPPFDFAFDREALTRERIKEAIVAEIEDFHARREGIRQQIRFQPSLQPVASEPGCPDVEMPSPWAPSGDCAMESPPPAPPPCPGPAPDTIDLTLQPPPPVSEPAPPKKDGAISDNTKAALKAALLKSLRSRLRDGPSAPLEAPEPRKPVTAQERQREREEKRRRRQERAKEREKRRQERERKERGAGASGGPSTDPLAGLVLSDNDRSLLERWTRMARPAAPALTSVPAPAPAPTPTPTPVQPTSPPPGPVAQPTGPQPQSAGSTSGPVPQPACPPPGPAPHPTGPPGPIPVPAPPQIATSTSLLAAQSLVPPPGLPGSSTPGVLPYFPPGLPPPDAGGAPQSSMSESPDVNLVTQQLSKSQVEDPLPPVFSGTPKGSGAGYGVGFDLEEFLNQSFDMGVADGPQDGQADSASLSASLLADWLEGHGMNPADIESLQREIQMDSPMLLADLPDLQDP
Experiment [4] can be described thus: viability rescue of complex I mutant cybrids, primary screen, cell-based, galactose medium, ATP luminescence (AID 1645843;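 active means z-score of at least 1.8 in each of two replicates, scored against plate mean and spread of sample wells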;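 further: positive z means more ATP and so rescue of galactose-driven cybrid death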). The settings on record: complex I mutant cybrid cells, 72 h, stronger effect = higher value.
Where [5] appears, read: MELAS cybrid survival, CellTiter-Glo 48 h, stronger effect = higher value.
[6] abbreviates: Rieske KO mouse fibroblast survival, CellTiter-Glo 72 h.

SMILES strings stand for the structures. Where “and” joins values, the source holds several entries; their conditions need not be identical. Equal entries are not always repeated. A structure can be active in one record and inactive in another. Calls of active or inactive are those of the source.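 How the source made its calls, unless noted: active means mean z-score across replicates of 1.96 or higher in either the MELAS or the Rieske mutant cell line; inactive means the rest.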

Sequence of NAD(+) hydrolase SARM1 (Homo sapiens) (Q6SZW1 whole entry, looked up, the tested form may be a part): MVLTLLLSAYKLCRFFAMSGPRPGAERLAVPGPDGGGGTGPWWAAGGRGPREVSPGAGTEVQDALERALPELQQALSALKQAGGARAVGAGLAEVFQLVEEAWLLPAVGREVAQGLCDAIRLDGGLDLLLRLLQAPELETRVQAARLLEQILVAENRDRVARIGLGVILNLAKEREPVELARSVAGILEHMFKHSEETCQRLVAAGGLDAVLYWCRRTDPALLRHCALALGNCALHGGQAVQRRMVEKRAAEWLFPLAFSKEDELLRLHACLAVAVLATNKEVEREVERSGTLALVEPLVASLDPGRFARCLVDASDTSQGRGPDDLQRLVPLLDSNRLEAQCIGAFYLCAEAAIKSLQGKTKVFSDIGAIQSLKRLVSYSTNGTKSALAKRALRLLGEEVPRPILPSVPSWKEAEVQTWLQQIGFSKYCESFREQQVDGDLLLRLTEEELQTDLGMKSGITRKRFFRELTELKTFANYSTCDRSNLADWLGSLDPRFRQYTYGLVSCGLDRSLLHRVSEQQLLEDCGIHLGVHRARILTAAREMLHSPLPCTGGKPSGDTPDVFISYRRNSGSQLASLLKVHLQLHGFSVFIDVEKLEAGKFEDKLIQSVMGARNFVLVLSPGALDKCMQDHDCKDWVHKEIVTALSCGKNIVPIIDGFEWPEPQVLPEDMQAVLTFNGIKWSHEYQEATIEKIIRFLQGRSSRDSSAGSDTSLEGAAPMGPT

For `CCc1oc2ccccc2c1C(=O)c1cc(Br)c(O)c(Br)c1`, the z-score in experiment [1] (setting [5]) is -0.224 (inactive) and 0.135 (inactive); in experiment [1] (setting [6]), -0.158 and -0.137; in experiment [4] it was -1.42 (inactive). In experiment [2], the remaining NAD was 10 nM (inactive). In experiment [3], the luciferase signal was 52 AU (inactive).
As to `CCCCCCCCCCCCCCCCCCOCC(O)CO` (centres undefined), in experiment [3], the luciferase signal is 152 AU (inactive).
For `CC(=O)OCC(=O)[C@@]1(O)[C@H](OC(C)=O)C[C@H]2[C@@H]3CCC4=CC(=O)C=C[C@]4(C)[C@@]3(F)[C@@H](O)C[C@@]21C`, in experiment [2], the remaining NAD is 10 nM (inactive). In addition, the luciferase signal in experiment [3] was 96 AU (inactive).
Turning to `N[C@@H](CCC(=O)N[C@@H](CS)C(=O)NCC(=O)O)C(=O)O`, the remaining NAD in experiment [2] is 22 nM (inactive). Besides, the luciferase signal in experiment [3] was 68 AU (inactive).
For the compound `Cc1ccc(C(C)C)cc2c(C)ccc1-2`, in experiment [3], the luciferase signal was 128 AU (inactive).
Regarding `CCCCCCOc1ccccc1C(N)=O`, the remaining NAD in experiment [2] was 10 nM (inactive). In addition, the luciferase signal in experiment [3] was 48 AU (inactive).
In the case of `CC(=O)NS(=O)(=O)c1ccc(N)cc1`, the z-score in experiment [1] (setting [5]) was -0.241 (inactive) and 0.341 (inactive); in experiment [1] (setting [6]), -0.167 and 0.175; in experiment [4], -0.2 (inactive). Moreover, the remaining NAD in experiment [2] is 10 nM (inactive). Further, the luciferase signal in experiment [3] was 64 AU (inactive).
As for `O=c1[nH]cnc2c1ncn2[C@@H]1O[C@H](CO)[C@@H](O)[C@H]1O`, the remaining NAD in experiment [2] was 10 nM (inactive). In experiment [3], the luciferase signal was 44 AU (inactive).
Take `c1ccc(CN(CC2=NCCN2)c2ccccc2)cc1`: the z-score in experiment [1] (setting [5]) was 0.519 (inactive) and -0.255 (inactive) and -0.229 (inactive); in experiment [1] (setting [6]) it was -0.208 and -0.144 and -0.113; in experiment [4] it was -0.39 (inactive) and 0.065 (inactive). In addition, the remaining NAD in experiment [2] is 10 nM (inactive). Also, in experiment [3], the luciferase signal was 112 AU (inactive).
As for `COc1ccc(CN2CCN(C(c3ccc(F)cc3)c3ccc(F)cc3)CC2)c(OC)c1OC`, the z-score was -0.49 (inactive) and -0.685 and -0.348 (inactive) in experiment [1] (setting [5]); -0.282 and 2.06 and 1.06 in experiment [1] (setting [6]); -1.88 (inactive) and -2.46 (inactive) in experiment [4]. The remaining NAD in experiment [2] is 10 nM (inactive).
As to `Nc1ccc(N=Nc2ccccc2)c(N)n1`, the z-score in experiment [1] (setting [5]) is 3.05 (active) and 0.049 (inactive) and 2.48 (active); in experiment [1] (setting [6]) it was 0.473 and -0.21 and 1.1; in experiment [4], -0.225 (inactive). In experiment [2], the remaining NAD is 10 nM (inactive). Further, the luciferase signal in experiment [3] was 464 AU (active).
Regarding `C[C@@H]1C[C@H]2[C@@H]3CCC4=CC(=O)C=C[C@]4(C)[C@@]3(F)[C@@H](O)C[C@]2(C)[C@H]1C(=O)CO`, in experiment [2], the remaining NAD was 10 nM (inactive). Also, the luciferase signal in experiment [3] is 32 AU (inactive).
The matching figures for `CC(=O)OCC(=O)[C@H]1CC[C@H]2[C@@H]3CCC4=CC(=O)CC[C@]4(C)[C@H]3CC[C@]12C`: 10 nM (inactive) and 60 AU (inactive).
In the same order, the values of `COc1ccc2cc1Oc1ccc(cc1)C[C@H]1c3c(cc4c(c3Oc3cc5c(cc3OC)CCN(C)[C@@H]5C2)OCO4)CCN1C` are 10 nM (inactive) and 212 AU (inactive).
For `CC(=O)OCC(=O)NCCCOc1cccc(CN2CCCCC2)c1`, the z-score in experiment [1] (setting [5]) was -0.52 (inactive) and 0.36 (inactive) and 0.133 (inactive); in experiment [1] (setting [6]), -0.102 and 0.209 and -1.07; in experiment [4], 0.45 (inactive) and 0.22 (inactive). In addition, the remaining NAD in experiment [2] is 10 nM (inactive).
With `COC(=O)[C@@H](N)CS`, in experiment [2], the remaining NAD was 10 nM (inactive). In addition, in experiment [3], the luciferase signal is 52 AU (inactive).
In the case of `COC(=O)C1=C(C)NC(C)=C(C(=O)OCC(C)C)C1c1ccccc1[N+](=O)[O-]` (centres undefined), the z-score is -0.516 (inactive) and 0.43 (inactive) and -1.18 (inactive) in experiment [1] (setting [5]); 0.274 and 1.45 and 0.961 in experiment [1] (setting [6]); -1.86 (inactive) and -2 (inactive) in experiment [4]. Further, the remaining NAD in experiment [2] is 10 nM (inactive). Moreover, the luciferase signal in experiment [3] is 72 AU (inactive).
With `O=C1OCCN1/N=C/c1ccc([N+](=O)[O-])o1`, the remaining NAD in experiment [2] is 10 nM (inactive). Further, in experiment [3], the luciferase signal was 56 AU (inactive).
In the same order, the values of `CC(C)(C)CC(C)(C)c1ccc(O)c(Cc2ccc(Cl)cc2Cl)c1` are 10 nM (inactive) and 52 AU (inactive).
In the case of `Oc1ccc(Cl)cc1Cc1cc(Cl)ccc1O`, in experiment [2], the remaining NAD is 10 nM (inactive). Besides, the luciferase signal in experiment [3] is 72 AU (inactive).
Regarding `O=c1[nH]cnc2nc[nH]c12`, in experiment [3], the luciferase signal was 60 AU (inactive).
On to `COc1ccc(CCN2CCC(Nc3nc4ccccc4n3Cc3ccc(F)cc3)CC2)cc1`, for which the z-score is -0.668 (inactive) and -0.11 (inactive) in experiment [1] (setting [5]); -1.26 and 1.21 in experiment [1] (setting [6]); -0.615 (inactive) and -2.45 (inactive) in experiment [4]. The remaining NAD in experiment [2] is 10 nM (inactive). In experiment [3], the luciferase signal was 84 AU (inactive).
Regarding `CN(C)C(=O)Nc1ccc(Cl)c(Cl)c1`, the luciferase signal in experiment [3] was 260 AU (active).
`Nc1c(Br)cc(Br)cc1CNC1CCC(O)CC1` (centres undefined): the z-score in experiment [1] (setting [5]) is -0.0247 (inactive) and 0.738 (inactive) and 0.116 (inactive); in experiment [1] (setting [6]), -0.062 and -0.225 and -0.64; in experiment [4], -0.32 (inactive) and 0.295 (inactive). In experiment [2], the remaining NAD was 10 nM (inactive). The luciferase signal in experiment [3] was 84 AU (inactive).
